# Source: PubChem BioAssay (NCATS)
# Calls of active or inactive are those of the source. How the calls were made is not given here.
# Key:
# [1] = Immunotoxin (HA22) sensitization/mitigation study. Vehicle arm (PBS) (AID 1159510); settings: cancer cells viability with PBS vehicle (HA22 study); series mostly up to 46.1 µM
# [2] = Immunotoxin (SS1P) sensitization/mitigation study. Vehicle arm (DMEM) (AID 1159513); settings: cell viability with vehicle (DMEM); series mostly up to 46.1 µM
# Potency means the concentration at half of the fitted maximal effect.
Compound,Potency [1],Potency [2]
O=C(O)c1ccc2c(c1)nc(Nc1cccc(Cl)c1)c1ccncc12,5.26 µM (active),11.8 µM (active)
CCCCCCCCCCCCCC(=O)N[C@H](CO)[C@H](O)c1ccc([N+](=O)[O-])cc1,16.6 µM (active),23.5 µM (active)
c1ccc2c(-c3cnn4cc(-c5ccc(N6CCNCC6)cc5)cnc34)ccnc2c1,14.8 µM (active),18.7 µM (active)
CCOC(=O)C1=C[C@@]2(CC)CCCN3CCc4c(n1c1ccccc41)[C@H]32,inactive,inactive
COc1cc2c(cc1OC)CN(CCc1ccc(NC(=O)c3cccc4c(=O)c5cccc(OC)c5[nH]c34)cc1)CC2,18.7 µM (active),inactive
COc1cc2c(Oc3ccc(NC(=O)C4(C(=O)Nc5ccc(F)cc5)CC4)cc3F)ccnc2cc1OCCCN1CCOCC1,16.6 µM (active),16.6 µM (active)
O=C(OCC#CCSc1nnc(-c2ccc3ccccc3c2)o1)c1cc2ccccc2s1,inactive,inactive
Cc1nnc(C(C)C)n1C1CC2CCC(C1)N2CC[C@H](NC(=O)C1CCC(F)(F)CC1)c1ccccc1 (stereo partly drawn),inactive,inactive
NC(=O)c1ccc(-c2nc(-c3ccc4c(c3)OCCO4)c(-c3ccccn3)[nH]2)cc1,20.9 µM (active),inactive
COc1c(Cl)cc2c([nH]c3cnccc32)c1NC(=O)c1cccnc1C,inactive,inactive
COc1cc2ncnc(-n3nc(-c4ccccn4)nc3N)c2cc1OC,3.72 µM (active),4.18 µM (active)
Cc1cc(Nc2cc(N3CCN(C)CC3)nc(Sc3ccc(NC(=O)C4CC4)cc3)n2)n[nH]1,7.43 µM (active),18.7 µM (active)
CN(C)CCCN=c1c2ccccc2n(C)c2[nH]c(=O)n(C)c(=O)c12,7.43 µM (active),7.43 µM (active)
COc1cc2c(cc1OC)CC(=O)N(CCCN(C)C[C@H]1Cc3cc(OC)c(OC)cc31)CC2,inactive,inactive
c1ccc2c(CCNc3ccc(Nc4ccncc4)cc3)c[nH]c2c1,1.87 µM (active),20.9 µM (active)
CC1(C)Cc2c(-c3ccccc3)c(-c3ccc(Cl)cc3)c(CC(=O)O)n2C1,18.7 µM (active),16.6 µM (active)
Oc1cccc(-c2nc(N3CCOCC3)c3oc4ncccc4c3n2)c1,0.264 µM (active),0.0935 µM (active)
COc1ccc2c3n(c(=NC(=O)c4cccnc4)nc2c1OC)CCN3,11.8 µM (active),3.72 µM (active)
CC(C)(C)c1[nH]cnc1C=c1[nH]c(=O)c(=Cc2ccccc2)[nH]c1=O,0.0074 µM (active),0.0118 µM (active)
COc1cc(=C2C=c3ccccc3=N2)[nH]c1=Cc1[nH]c(C)cc1C,0.187 µM (active),6.62 µM (active)
CC(C)C(=O)Nc1ncc(-c2cc(C(F)F)nn2-c2c(Cl)cccc2Cl)s1,11.8 µM (active),18.7 µM (active)
CN1CCN(c2ccc3nc(-c4c(N)c5c(F)cccc5[nH]c4=O)[nH]c3c2)CC1,1.66 µM (active),18.7 µM (active)
O=C(Nc1ccc(OC(F)(F)F)cc1)c1sccc1NCc1ccnc2ccccc12,18.7 µM (active),18.7 µM (active)

Compound,Potency [1],Potency [2]
N#Cc1ccc(NC(=O)Nc2ccccc2Br)c2n[nH]nc12,26.4 µM (active),inactive
C=CCc1cccc(/C=N/NC(=O)CN2CCN(Cc3ccccc3)CC2)c1O,4.69 µM (active),13.2 µM (active)
C=CCn1c(=O)c2cnc(Nc3ccc(N4CCN(C)CC4)cc3)nc2n1-c1cccc(C(C)(C)O)n1,0.187 µM (active),0.166 µM (active)
O=C(O)[C@H](Cc1c[nH]c2ccccc12)N1C(=O)c2ccccc2C1=O,inactive,inactive
CN(c1ncccc1CNc1nc(Nc2ccc3c(c2)CC(=O)N3)ncc1C(F)(F)F)S(C)(=O)=O,1.48 µM (active),2.96 µM (active)
O=C1C(Cl)=C(NCCN2CCOCC2)C(=O)c2ncccc21,2.35 µM (active),14.8 µM (active)
CCC1(Cc2ccc(N)cc2)CCC(=O)NC1=O (stereo not drawn),inactive,inactive
O=C(O)CC/C=C\CC[C@H]1[C@@H](N2CCCCC2)[C@@H](O)C[C@@H]1OCc1ccc(-c2ccccc2)cc1,inactive,inactive
O=c1[nH]nc(Sc2ncc([N+](=O)[O-])s2)n1-c1ccc2c(c1)OCCO2,0.264 µM (active),20.9 µM (active)
CC(C)c1ccc2c(c1)c(SC(C)(C)C)c(CC(C)(C)C(=O)O)n2Cc1ccc(Cl)cc1,13.2 µM (active),11.8 µM (active)
CNC(=O)c1cc(Oc2ccc(NC(=O)Nc3ccc(Cl)c(C(F)(F)F)c3)c(F)c2)ccn1,20.9 µM (active),26.4 µM (active)
COCCNCCCn1c(C(=O)CF)c(-c2ccc(C)cc2)c2c(N)ncnc21,inactive,inactive
O=C(Nc1cc(C(F)(F)F)cc(C(F)(F)F)c1)c1cc(Cl)ccc1O,0.166 µM (active),0.0662 µM (active)
CC1=C(CO)C(=O)O[C@@H]([C@@H](C)[C@H]2CC[C@H]3[C@@H]4C[C@H]5O[C@]56[C@@H](O)C=CC(=O)[C@]6(C)[C@@H]4CC[C@]23C)C1,0.0743 µM (active),3.72 µM (active)
C1=CCOCc2cc(ccc2OCCN2CCCC2)Nc2nccc(n2)-c2cccc(c2)OCC1,3.72 µM (active),2.64 µM (active)
C[C@@H](O[C@H]1OCCN(Cc2n[nH]c(=O)[nH]2)[C@@H]1c1ccc(F)cc1)c1cc(C(F)(F)F)cc(C(F)(F)F)c1,14.8 µM (active),18.7 µM (active)
COc1cc2nc(-c3ccc(N4CCN(C)CC4)cc3)nc(NCCN3CCOCC3)c2cc1OC,2.35 µM (active),18.7 µM (active)
COc1ccc(-c2ccc3c(N4CCOCC4)nc(N4C[C@@H](C)O[C@@H](C)C4)nc3n2)cc1CO,1.48 µM (active),0.105 µM (active)
CCOC(=O)C(C)Oc1cccc2c(=O)n(CC(=O)Nc3ccc4c(c3)OCCO4)ccc12 (stereo not drawn),inactive,inactive
NC(=O)c1ccc(-c2nc(-c3ccc4c(c3)OCO4)c(-c3ccccn3)[nH]2)cc1,inactive,inactive
C=CC(=O)Nc1cccc(Oc2nc(Nc3ccc(N4CCN(C)CC4)cc3OC)ncc2Cl)c1,16.6 µM (active),23.5 µM (active)
Cc1cn2c(-c3cn[nH]c3)cnc2c(Nc2ccc(C(=O)N3CCNCC3)cc2F)n1,18.7 µM (active),13.2 µM (active)
CC=C1NC(=O)[C@H]2CSSCCC=C[C@H](CC(=O)N[C@H](C(C)C)C(=O)N2)OC(=O)[C@H](C(C)C)NC1=O,0.0017 µM (active),0.0019 µM (active)

Compound,Potency [1],Potency [2]
CCN(CC)CCOc1ccc(Nc2ncc3cc(-c4c(Cl)cccc4Cl)c(=O)n(C)c3n2)cc1,1.18 µM (active),0.332 µM (active)
OC[C@H](Cc1ccccc1)Nc1nc(Oc2ccc3c(c2)CCC3)nc2c1ncn2Cc1ccc(-c2ccccc2)cc1,10.5 µM (active),13.2 µM (active)
CC(C)(C)c1cc(C(=O)O)c(NC(=O)Nc2ccc3[nH]ncc3c2)s1,inactive,inactive
COc1ccc(C=Cc2cc(OC)c(OC)c(OC)c2)cc1O,inactive,0.0019 µM (active)
Cc1cc2c(F)c(Oc3ncnn4cc(OC[C@@H](C)O)c(C)c34)ccc2[nH]1,14.8 µM (active),14.8 µM (active)
COc1cccc2cc(-c3nc(C4CCC(C(=O)O)CC4)n4ncnc(N)c34)[nH]c12 (stereo not drawn),6.62 µM (active),0.235 µM (active)
O=C(C=Cc1cccc(S(=O)(=O)Nc2ccccc2)c1)NO,0.264 µM (active),0.833 µM (active)
OC[C@H]1O[C@@H](n2cnc3c2NC=NC[C@@H]3O)C[C@H]1O,inactive,inactive
COc1cc(Nc2ncc(F)c(Nc3ccc4c(n3)NC(=O)C(C)(C)O4)n2)cc(OC)c1OC,18.7 µM (active),16.6 µM (active)
O=C(O)c1ccc(-c2cc3cccnc3c(-c3ccc4nonc4c3)n2)cc1,inactive,inactive
CN1CC[C@@H](c2c(O)cc(O)c3c(=O)cc(-c4ccccc4Cl)oc23)[C@@H](O)C1,0.0166 µM (active),0.0469 µM (active)
COc1nc(-c2ccc3c(c2)OCO3)n(-c2ccc(NC(=O)CSc3ccccc3)cc2)n1,20.9 µM (active),inactive
Cc1cccc(C=NNc2cc(N3CCOCC3)nc(OCCc3ccccn3)n2)c1,4.69 µM (active),20.9 µM (active)
Cc1cc([C@@H](C)Nc2ccccc2C(=O)O)c2nc(N3CCOCC3)cc(=O)n2c1,14.8 µM (active),20.9 µM (active)
CC(=O)Nc1sc2c(c1-c1nc3ccccc3s1)CNC2,16.6 µM (active),23.5 µM (active)
CS(=O)(=O)Oc1ccc2c(NC(N)=O)c(C(=O)c3ccc(Cl)cc3Cl)oc2c1,inactive,inactive
O=C(NOC[C@H](O)CO)c1ccc(F)c(F)c1Nc1ccc(I)cc1F,inactive,inactive
COc1cc2ncn(-c3cc(OCc4ccccc4C(F)(F)F)c(C(N)=O)s3)c2cc1OC,0.296 µM (active),0.166 µM (active)
O=C(Nc1ccc(F)c(C(F)(F)F)c1)Nc1nnc(-c2ccncc2)s1,2.09 µM (active),5.9 µM (active)
COCC(=O)NCC=Cc1ccc2ncnc(Nc3ccc(Oc4ccc(C)nc4)c(C)c3)c2c1,23.5 µM (active),18.7 µM (active)
C[C@@H](N)C1CCC(C(=O)Nc2ccncc2)CC1 (stereo partly drawn),inactive,inactive
O=c1cc(CN2CCOCC2)occ1OCCCCCSc1ccnc2cc(C(F)(F)F)ccc12,20.9 µM (active),5.9 µM (active)
C[C@]1(CO)CN(c2cc(C(=O)Nc3ccc4c(c3)-c3c(c(C(N)=O)nn3-c3ccc(F)cc3)CC4)c(Cl)cn2)C[C@@]1(C)CO,3.32 µM (active),16.6 µM (active)
